We go through 18 molecules from the antibiotic and cytotoxicity screens of Wong et al. (2023).

The structures appear in SMILES notation. The whole screen tested about 39,000 compounds, of which about 500 (1.3%) were called active. The list comes from a sample in which actives are over-represented; it also holds similar structures and randomly drawn compounds.

This test concerns S. aureus RN4220. Put plainly: growth inhibition call (relative growth <= 0.2). The following applies: 50 µM.
Take `C=CCNC1=C2C[C@H](C)C[C@H](OC)[C@@H](O)[C@H](C)/C=C(\C)[C@H](OC(N)=O)[C@H](OC)/C=C/C=C(\C)C(=O)NC(=CC1=O)C2=O`: the growth inhibition call was “inactive”.

In the case of `CC(C)NC(=O)Nc1ccc2c(c1)C(=O)N([C@H](C)CO)C[C@H](C)[C@@H](CN(C)C(=O)Nc1ccc(F)cc1)OCCCC[C@H](C)O2`, the growth inhibition call is “inactive”. Next, `Nc1nc(C(=CCC(=O)O)C(=O)NC2C(=O)N3C(C(=O)O)=CCSC23)cs1` (configuration not stated): “active”. As for `CNC[C@@H]1Oc2ccc(NS(=O)(=O)c3cn(C)cn3)cc2C(=O)N([C@@H](C)CO)C[C@@H]1C`, the entry is “inactive”; as for `C[C@@H]1CCCCO[C@@H](CN(C)C(=O)NC2CCCCC2)[C@H](C)CN([C@H](C)CO)C(=O)c2cc(NS(=O)(=O)c3cccs3)ccc2O1`, “inactive”.

For the molecule `CC(C)(C)[S@](=O)N1Cc2cc(C(=O)NCc3ccccc3F)nc(-c3cccc(-c4ccncc4)c3)c2[C@@H]1CCO`, the growth inhibition call is “inactive”.

Turning to `C[C@@H]1CCCCO[C@@H](CN(C)Cc2ccc(Cl)c(Cl)c2)[C@@H](C)CN([C@H](C)CO)C(=O)c2cc(NC(=O)C3CCCCC3)ccc2O1`, the growth inhibition call is “inactive”.

As to `CO[C@H]1CN(C)C(=O)c2ccc(NS(=O)(=O)c3ccccc3C)cc2OC[C@@H](C)N(S(C)(=O)=O)C[C@@H]1C`, the growth inhibition call was “inactive”. As for `C[C@H](CO)N1C[C@H](C)[C@H](CN(C)C(=O)Nc2cccc3ccccc23)Oc2c(NC(=O)Nc3ccc(C(F)(F)F)cc3)cccc2C1=O`, the entry is “inactive”.

`Cl.Nc1ccn(C2OC(CO)C(O)C2(F)F)c(=O)n1` (configuration not stated): the growth inhibition call was “active”. As for `Cc1noc(C)c1S(=O)(=O)Nc1ccc2c(c1)CC(=O)N([C@@H](C)CO)C[C@H](C)[C@H](CN(C)Cc1ccc(C(=O)O)cc1)O2`, the entry is “inactive”; as for `CC1=C(C(=O)O)N2C(=O)[C@@H](NC(=O)[C@H](N)c3ccccc3)[C@H]2SC1`, “inactive”. Take `NC(=O)NN=Cc1ccc([N+](=O)[O-])o1`: the growth inhibition call is “active”. On to `C[C@@H]1CN([C@@H](C)CO)C(=O)c2cc(NC(=O)Nc3ccc(C(F)(F)F)cc3)ccc2O[C@@H]1CN(C)C(=O)Nc1ccc2c(c1)OCO2`, for which the growth inhibition call is “inactive”.

With `CN(C)CC#Cc1ccc([C@H]2[C@@H](CO)N3C(=O)CN(C(=O)c4cccnc4)C[C@H]23)cc1`, the growth inhibition call is “inactive”. Next, `Cc1noc(C)c1S(=O)(=O)N(C)C[C@@H]1Oc2ccc(NS(=O)(=O)c3ccc(F)cc3)cc2C(=O)N([C@H](C)CO)C[C@@H]1C`: “inactive”. Next, `CON=C1CN(c2nc3c(cc2F)c(=O)c(C(=O)O)cn3C2CC2)CC1CN.CS(=O)(=O)O` (configuration not stated): “active”; `Cc1noc(C)c1NC(=O)Nc1ccc2c(c1)CC(=O)N([C@H](C)CO)C[C@H](C)[C@H](CN(C)S(=O)(=O)c1cccs1)O2`: “inactive”.
